Screening data deposited in PubChem BioAssay by National Center for Advancing Translational Sciences (NCATS).
The full list was thinned out, with hits kept by preference.
Marburg entry inh – Marburg virus entry inhibition. Marburg virus pseudotyped entry inhibition, cell reporter. Potency, µM (highest dose often 37.8 µM), actives largely listed as inhibitors. 1.8% of 300,000 active. AID 540276; calls by dose curve; tested in HEK293 cells
Shiga inhibitor – blocks Shiga toxin action in Vero cells. 9.2% of 290,000 active. Vero cells, Shiga toxin protein synthesis inhibition reporter. inhibition, % at 38.7 µM. AID 2315; in the data active means inhibition mostly above about 28%, no sharp cut-off; inactive means mostly below about 43%
AMA1 RON2 block – disrupts binding of P. falciparum AMA1 to RON2; Potency, µM (highest dose often 58.2 µM), most hits filed as inhibitors; AlphaScreen AMA1-biotinylated RON2 peptide binding; AID 720542; 0.2% of 360,000 active; active means well fitted inhibition curve with a large enough effect; inconclusive means small, poorly fitted or top-dose-only effect; inactive means no such curve, though single readings can be large or run the other way; further: nearly all actives have a fitted effect of over 45% in size
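AMA1 (3D7) with his tag at 25 nM final met compounds first, then biotinylated RON2 peptide at 25 nM; detection used donor plus acceptor beads, 10 µg/mL apiece, read by AlphaScreen after 30 min at room temperature.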
CHX counter – counter-screen for Shiga toxin inhibitors: cycloheximide protein synthesis inhibition | cell reporter, cycloheximide protein synthesis inhibition counterscreen | max response, % | 12% of 300,000 active | AID 2314; in the data active means max response mostly above about 13%, no sharp cut-off; inactive means mostly below about 14%; further: read at 38.3 µM for the half of the compounds with a filed dose
Lassa entry inh – Lassa virus entry inhibition | Lassa virus pseudotype entry inhibition, cell reporter | Potency, µM (titrated, usually from 37.9 µM), most hits filed as inhibitors | 1.2% of 300,000 active | AID 540256; calls by dose curve; tested in HEK293 cells; further: nearly all actives have a fitted effect of over 50% in size
Each line names hits and unclear results; the compound was inactive in the other large screens.

COc1cc(C(=O)ONC(=O)c2ccc(OC(F)F)cc2)cc(OC)c1OC	Marburg entry inh inconclusive, Lassa entry inh 9.2µM
Fc1ccc(Cn2c(SCc3ccc(F)c(F)c3)nnc2C(F)(F)F)cc1	Shiga inhibitor 45, CHX counter 14
c1ccc(CCc2nc(-c3cccnc3)no2)cc1	Shiga inhibitor 53, CHX counter 22
Cc1ccc(C)c(NC(=O)Cn2c(=O)n(CCC(C)C)c(=O)c3cccnc32)c1	none (no result: Shiga inhibitor, AMA1 RON2 block, CHX counter, Lassa entry inh)
CC(C)c1ccc(COc2ccc(C(=O)N3CCOCC3)cc2)cc1	CHX counter 16 (no result: Marburg entry inh, Lassa entry inh)
Cc1nn2cc(-c3ccc(Cl)cc3)nc2s1	Marburg entry inh inconclusive, Shiga inhibitor 111.8, CHX counter 58.8, Lassa entry inh inconclusive
CN(Cc1ccccc1)C(=O)CSc1nc2ccccc2c(=O)n1Cc1ccco1	Marburg entry inh 6.5µM, CHX counter 38, Lassa entry inh 5.8µM
O=C(OCc1ccccc1F)c1ccc2c(c1)-c1ccccc1C2=O	Lassa entry inh 2.1µM
CCOc1ccc(N(Cc2cc3ccc(C)cc3[nH]c2=O)C(=O)COC)cc1	CHX counter 24
COC(=O)N1C(=O)[C@](c2ccc(Cl)cc2)(C(C)C)N1C(=O)OC	none (no result: Marburg entry inh, Lassa entry inh)
COC(=O)c1ccccc1NC(=S)NC(=O)c1ccccc1C	none
O=C(COc1ccc2ccccc2c1)N1CCN(c2ccccc2O)CC1	Lassa entry inh inconclusive
COC(=O)CCC(=O)N1CCCC(CO)(Cc2ccccc2F)C1 (centres undefined)	none (no result: Marburg entry inh, Lassa entry inh)
Cc1ccc(C(=O)Nc2cccc3cccnc23)cc1Cl	Marburg entry inh inconclusive (no result: Shiga inhibitor, AMA1 RON2 block, CHX counter)
COc1ccc(-n2cc(-c3ccccc3)nc2SCC(=O)Nc2ccccc2C)cc1	none (no result: Marburg entry inh, Shiga inhibitor, AMA1 RON2 block, CHX counter)
CCOC(=O)c1sc(N2C(=O)c3oc4ccc(C)cc4c(=O)c3C2c2ccccc2F)nc1C (centres undefined)	none (no result: Shiga inhibitor, AMA1 RON2 block, CHX counter)
c1ccc(CCNc2nc3ccccc3n3nnnc23)cc1	none
O=C(CSc1ccc(-c2ccc(F)cc2)nn1)N1CCN(c2ccccc2)CC1	none
Cc1cccc(Nc2nc(NCc3ccco3)nc(N)c2[N+](=O)[O-])c1	Marburg entry inh 5.6µM, Lassa entry inh inconclusive
O=C(CNC(=O)c1ccc(Cl)cc1Cl)OCCOc1ccccc1F	none (no result: Shiga inhibitor, CHX counter)
O=C(Nc1ccc2cn[nH]c2c1)c1ccc(Cl)c(S(=O)(=O)N2CCOCC2)c1	Marburg entry inh inconclusive, CHX counter 45
CC(C)(C)C1CCc2onc(C(=O)NCc3ccc(F)cc3)c2C1 (centres undefined)	none
Cc1cc(=O)oc2cc(OC(C)C(=O)N3CCCc4ccccc43)ccc12 (centres undefined)	Marburg entry inh inconclusive, CHX counter 24
CC(C)(C)NC(=O)NC(=O)CN1C(=O)NC(c2ccccc2)(c2ccccc2)C1=O	Marburg entry inh inconclusive
Cc1ccc(OCc2ccc(C(=O)N3CCOCC3)cc2)cc1C	Shiga inhibitor 54, CHX counter 31, Lassa entry inh inconclusive
Cc1ccc(-c2nc3cc(NC(=O)C(C)C)ccc3o2)cc1	Marburg entry inh inconclusive, Shiga inhibitor 95.2, CHX counter 72.9, Lassa entry inh 11.2µM
O=C(O)C[C@H](SCc1ccc(C(=O)O)o1)C(=O)O	none (no result: Shiga inhibitor, AMA1 RON2 block, CHX counter, Lassa entry inh)
Cc1cc(C)n(Cc2ccc(Cl)cc2Cl)c(=O)c1S(=O)(=O)c1ccccc1	CHX counter 11, Lassa entry inh inconclusive
Cc1cc(=O)[nH]c(NN=C2CCCCC2C)n1 (centres undefined)	none (no result: Shiga inhibitor, CHX counter)
CCOc1ccc(NC(=O)CC2C(=O)N(c3cccc(C)c3)C(=O)N2Cc2cccs2)cc1 (centres undefined)	none (no result: Marburg entry inh, Shiga inhibitor, AMA1 RON2 block, CHX counter)
CC(C)(C)c1ccc(OCCNC(=O)Cc2ccc(F)cc2)cc1	Marburg entry inh inconclusive, Lassa entry inh inconclusive
COc1ccc(-c2ccc(-c3cc(=O)oc4cc(OC)c(OC)c(OC)c34)cc2)cc1F	Shiga inhibitor 79, CHX counter 30 (no result: Marburg entry inh, Lassa entry inh)
CN(C)c1ccnc(Oc2ccc(C(C)(C)C)cc2)c1C#N	Marburg entry inh inconclusive, Shiga inhibitor 72.6, CHX counter 37.4, Lassa entry inh inconclusive
N#CC(C(=O)c1ccccc1)=C1SCCS1	Shiga inhibitor 58, CHX counter 35, Lassa entry inh inconclusive
Cc1[nH][nH]c(=O)c1C(c1ccc(-c2cccc(C(=O)O)c2)o1)c1c(C)[nH][nH]c1=O	Shiga inhibitor 74, CHX counter 58
COC(=O)c1cnc(Oc2ccc(NC(=O)NC(=O)c3c(OC)cccc3OC)cc2)cc1C(F)(F)F	Marburg entry inh 1.6µM, Lassa entry inh inconclusive
Nc1nonc1-c1nc2ccccc2n1Cc1c(Cl)cccc1Cl	none (no result: Marburg entry inh, Shiga inhibitor, AMA1 RON2 block, CHX counter)
CCCCN1C(C(=O)c2ccccc2)=C(OC(=O)CC)c2ccccc2S1(=O)=O	Marburg entry inh 7.9µM, Lassa entry inh inconclusive (no result: Shiga inhibitor, AMA1 RON2 block, CHX counter)
CCCc1ccc2oc(C(=O)N3CCC[C@H]3CO)c(C)c2c1	Shiga inhibitor 29, CHX counter 41 (no result: Marburg entry inh, Lassa entry inh)
C/C(=N\Nc1cccc2cccnc12)c1ccc(C)cc1	Shiga inhibitor 93, CHX counter 31 (no result: Marburg entry inh, Lassa entry inh)
Cc1c(OCC(F)(F)F)ccnc1CSc1nc2ccccc2[nH]1	Marburg entry inh inconclusive, Shiga inhibitor 132, CHX counter 54, Lassa entry inh inconclusive
COc1cccc2cc(C(=O)N3CCN(c4ncccn4)CC3)c(=O)oc12	CHX counter 14
O=C(NN=C1C2CC3CC(C2)CC1C3)c1cccs1	Shiga inhibitor 73, CHX counter 48
CCCn1c(N)c(C(=O)CSc2nc3ccccc3s2)c(=O)[nH]c1=O	Marburg entry inh inconclusive, Shiga inhibitor 61, Lassa entry inh inconclusive
COc1ccc(Nc2nnc(SCC(=O)/C=C3/N(C)c4ccccc4C3(C)C)s2)cc1	Marburg entry inh inconclusive, Lassa entry inh 14µM
c1ccc2c(c1)nnn1c3ccccc3nc21	Shiga inhibitor 79.7, CHX counter 34.4 (no result: AMA1 RON2 block, Lassa entry inh)
CN1/C(=C\C(=O)CSc2nnc(N)s2)C(C)(C)c2ccccc21	Marburg entry inh inconclusive, Lassa entry inh inconclusive
CC(=O)NC(=S)Nc1ccc2oc(-c3cc(F)c(F)cc3Cl)nc2c1	CHX counter 24
COc1cc(C=O)ccc1OCCCCOc1ccccc1[N+](=O)[O-]	Shiga inhibitor 35, CHX counter 15
CCSC1=N/C(=C\c2ccc(OC)cc2)C(=O)N1	Shiga inhibitor 46, CHX counter 28, Lassa entry inh inconclusive
O=C(COc1ncnc2ccccc12)N1CCOCC1	none
COc1cc2c(C#N)c(N3CCN(c4ccccc4OC)CC3)nc(N)c2c(N)n1	Marburg entry inh inconclusive, Lassa entry inh 11µM
CC(C)N(Cc1c(O)ccc2c(=O)c(-c3ccc(Cl)cc3)coc12)C(C)C	CHX counter 18 (no result: Marburg entry inh, Shiga inhibitor, Lassa entry inh)
COc1ccc(CCN2C(=O)COc3ccccc3C2C(=O)Nc2c(C)cccc2C)cc1OC (centres undefined)	none (no result: Marburg entry inh, Shiga inhibitor, CHX counter, Lassa entry inh)
CCCCN(C)c1c(C)nc2ccc(C(=O)N(CC)CCN(C)C)cn12	none (no result: Marburg entry inh, Shiga inhibitor, CHX counter, Lassa entry inh)
O=C(Nc1ccc2c(c1)OCO2)C1CCCN(S(=O)(=O)Cc2ccccc2)C1 (centres undefined)	none
O=C(Cc1ccc([N+](=O)[O-])cc1)Nc1ccc2c(c1)CCC2	none (no result: Lassa entry inh)
N#C/C(=C\c1ccc2c(c1)OCO2)C(=O)NCc1ccco1	none
COc1ccc(Nc2nc(NCc3ccco3)nc(N)c2[N+](=O)[O-])cc1	none
CC(=O)Nc1ccc(NC(=O)CCCCCN2C(=O)c3ccccc3C2=O)cc1	none
Cc1ccc(OCCNC(=O)c2ccc(NC(=O)CC3SC(N4CCCC4)=NC3=O)cc2)cc1 (centres undefined)	none (no result: Shiga inhibitor, CHX counter)
CC1CCC(NC(=O)c2ccc(NC(=O)c3ccc(=O)[nH]c3)cc2)CC1 (centres undefined)	none (no result: AMA1 RON2 block)
